14 compounds from PubChem BioAssay (NCI) can be followed below.

Each structure is given as a SMILES string. Several values for one entry are separate records, joined by “and”; a condition that tells them apart may be missing. Equal values may be shown once. Compounds without any hit were thinned out: in the full panel of roughly 83,000, 20% have a hit.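 Note: values are percent growth. 100 is the growth of untreated cells, values between 100 and 0 indicate rising inhibition; between -100 and 0 indicates cell death.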 Activity calls are given as the source filed them. The calls were made as follows: active = growth percent below 10; inactive = the rest.

The assay concerns HL-60(TB) leukemia. In words: NCI-60 one-dose screen, 48 h (100 = growth as untreated, 0 = no growth, -100 = all killed). The following applies: 10 µM unless noted.
For `COc1ccc(/C(=C/c2cc(OC)c(OC)cc2[N+](=O)[O-])C(=O)O)cc1`, the growth was 98.5% (inactive).
Take `CN(CCC(=O)/C(=C\c1ccccc1)c1ccc(Cl)cc1)Cc1ccccc1`: the growth is 41% (inactive).
For `O=C(c1ccccc1)C(CN1CCOCC1)c1ccccc1` (centres undefined), the growth is 12.2% (inactive).
Take `COc1cc(C2CC(=O)c3c(C)nn(-c4nc5ccccc5[nH]4)c3C2)cc(OC)c1OC` (centres undefined): the growth is 132% (inactive).
As to `NC(=O)c1ccc[n+]([C@@H]2O[C@H](COP(=O)([O-])OP(=O)(O)OC[C@H]3O[C@@H](n4cnc5c(N)ncnc54)[C@H](O)[C@@H]3O)[C@@H](O)[C@H]2O)c1`, the growth is 109% (inactive).
For `COc1cc(NC(=O)COc2ccccc2)c(C(N)=O)cc1OC`, the growth is -11.7% (active).
For the compound `Cc1cc(Cl)c2c(Cl)ccc(Cl)c2n1`, the growth is 96.2% (inactive).
With `Cn1cc(-c2ccc3nc(-c4ccc(CC(=O)ONc5cc(C(C)(C)C)on5)cc4)cnc3c2)cn1`, the growth was 29% (inactive).
As for `COc1cc(C2NC(c3ccc(Cl)cc3)C(C)C(=NC(=O)c3cnccn3)C2C)cc(OC)c1OC` (centres undefined), the growth is 98.4% (inactive).
For the compound `CC(=O)OCC(COC(C)=O)(COC(C)=O)COC(C)=O`, the growth was 104% (inactive).
Take `O=C1/C(=C/c2ccc(Cl)cc2)COc2ccc(O)cc21`: the growth is -11.3% (active).
Take `Cc1ccc(NC(=S)NNC(=S)NNc2ccccc2)cc1C`: the growth is 20.4% (inactive).
The result for `Cc1cc(C)c(N)c(Br)c1` reads 97.9% (inactive) and 69% (inactive).
On to `Fc1ccc(Nc2nc(NCCNc3ccnc4cc(Cl)ccc34)nc(N3CCOCC3)n2)cc1`, for which the growth is -6.82% (active).
